39 compounds from PubChem BioAssay (NCATS) can be followed below.

Each structure is given as a SMILES string. Inconclusive results are not listed. Unmarked numbers belong to inactive results. Activity calls are given as the source filed them. Calls come from the whole dose curve; as a rule, active = well fitted inhibition curve with a large enough effect; inconclusive = small, poorly fitted or top-dose-only effect; inactive = flat fitted curve, though single readings scatter.
Potency is the fitted concentration of half-maximal effect.

One test has as its system ECU. Nature of the test: qHTS profiling for inhibitors of Plasmodium falciparum proliferation (AID 504749).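 For activity, negative = inhibition: 0% = DMSO vehicle and full inhibition = artemisinin control.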 Note: nearly all actives have a fitted effect of over 60% in size. The conditions noted are these: P. falciparum in erythrocytes, SYBR Green DNA, 72 h; series mostly up to 28.7 µM; activity, negative = inhibition: at the top concentration. Summed up: (§1)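 P. falciparum-infected erythrocytes (0.3% parasitemia, 2.5% hematocrit) incubated with compound 72 h at 37 C, 5% CO2. Parasite DNA detected by SYBR Green after lysis, overnight at room temperature; normalised to 0.29 uM artemisinin and DMSO.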
Background: Quantitative high-throughput screening tests each substance at several concentrations.
For the compound `CC(C)C(=O)Nc1ccc([N+](=O)[O-])c(C(F)(F)F)c1`, the “activity, negative = inhibition” value is 13.1%.
On the same count and under the same terms, the same measure for `NC(=O)NO`: 2.63%.
Same read-out and setting: then `CCOC(=O)C(C)(C)Oc1ccc(Cl)cc1`, with 4.9%; and `CC(CCc1ccc(O)cc1)NCCc1ccc(O)c(O)c1` (configuration not stated), with 1.91%.
As to `Cc1cn([C@H]2C[C@H](N=[N+]=[N-])[C@@H](CO)O2)c(=O)[nH]c1=O`, the “activity, negative = inhibition” value was 2.2%.
On the same count and under the same terms, the same measure for `Cc1cc(C(C)(C)C)c(O)c(C)c1CC1=NCCN1`: -9.68%; for `NS(=O)(=O)c1cc2c(cc1Cl)NCNS2(=O)=O`: 3.69%; for `CCOC(=O)c1ncn2c1CN(C)C(=O)c1cc(F)ccc1-2`: 0.412%.
Consider `COC(=O)Nc1nc2ccc(C(=O)c3cccs3)cc2[nH]1`, for which the “activity, negative = inhibition” value is 3.42%.
Turning to `Clc1ccc2nsnc2c1NC1=NCCN1`, the “activity, negative = inhibition” value is 4.08%.
For `Cn1c(=O)c2c(ncn2C)n(C)c1=O`, the “activity, negative = inhibition” value was 13.4%.
In the case of `CC(C)Cc1ccc(C(C)C(=O)O)cc1` (configuration not stated), the “activity, negative = inhibition” value was 12.3%.
As to `Cn1cnc2c1c(=O)[nH]c(=O)n2C`, the “activity, negative = inhibition” value is 6%.
As to `Cn1c(=O)c2[nH]cnc2n(C)c1=O`, the “activity, negative = inhibition” value is 6.2%.
Still for that read-out and setting: the same measure for `NCCCCCC(=O)O`: 7.97% [at 12.8 µM]; for `CC(C)(Oc1ccc(C2CC2(Cl)Cl)cc1)C(=O)O` (configuration not stated): 9.83%; for `CN1C(C(=O)Nc2ccccn2)=C(O)c2ccccc2S1(=O)=O`: 1.3% [at 12.8 µM].
Regarding `N[C@@H](Cc1c[nH]c2ccc(O)cc12)C(=O)O`, the “activity, negative = inhibition” value was 14.7%.
Consider `COc1cc2c(c(OC)c1OC)-c1ccc(OC)c(=O)cc1[C@@H](NC(C)=O)CC2`, for which the “activity, negative = inhibition” value was 1.59%.
The same measure, in the same setting: the same measure for `Cc1cc(C(C)(C)C)cc(C)c1CC1=NCCN1`: -7.23% [at 12.8 µM]; for `Cc1cnc(C(=O)NCCc2ccc(S(=O)(=O)NC(=O)NC3CCCCC3)cc2)cn1`: 4.77%.
Regarding `CN1CCN2c3ccccc3Cc3ccccc3C2C1` (configuration not stated), the “activity, negative = inhibition” value was 0.603%.
In the case of `Nc1nnc(-c2cccc(Cl)c2Cl)c(N)n1`, the “activity, negative = inhibition” value was -1.92%.
With `CC[N+](CC)(CC)CCOc1cccc(OCC[N+](CC)(CC)CC)c1OCC[N+](CC)(CC)CC`, the “activity, negative = inhibition” value was 8.04%.
With `Cc1ccc(C(=O)Nc2ccc(S(=O)(=O)O)c3cc(S(=O)(=O)O)cc(S(=O)(=O)O)c23)cc1NC(=O)c1cccc(NC(=O)Nc2cccc(C(=O)Nc3cc(C(=O)Nc4ccc(S(=O)(=O)O)c5cc(S(=O)(=O)O)cc(S(=O)(=O)O)c45)ccc3C)c2)c1`, the “activity, negative = inhibition” value was 2.61%.
On the same count and under the same terms, then `CS(=O)(=O)Nc1ccc([N+](=O)[O-])cc1Oc1ccccc1`, with 4.59% [at 12.8 µM]; and `CC(=O)OCC(CCn1cnc2cnc(N)nc21)COC(C)=O`, with -1.58%; and `C[C@](N)(Cc1ccc(O)c(O)c1)C(=O)O`, with 7.2%.
For the compound `COc1ccccc1OCC(O)CN1CCN(CC(=O)Nc2c(C)cccc2C)CC1` (configuration not stated), the “activity, negative = inhibition” value was 3.56%.
Same read-out and setting: then `Cc1cn([C@H]2C=C[C@@H](CO)O2)c(=O)[nH]c1=O`, with 0.703%.
Take `Clc1ccccc1C(c1ccccc1)(c1ccccc1)n1ccnc1`: the Potency is 158 nM (active).
As for `NC(=O)OCC(COC(N)=O)c1ccccc1`, the “activity, negative = inhibition” value is 1.15%.
As to `COc1ccccc1N1CCN(CC(O)COc2cccc3ccccc23)CC1` (configuration not stated), the “activity, negative = inhibition” value was -1.06%.
On the same count and under the same terms, the same measure for `O=c1c(-c2ccc(O)cc2)coc2cc(O)cc(O)c12`: -0.986%.
Consider `CCCNCC(O)COc1ccccc1C(=O)CCc1ccccc1` (configuration not stated), for which the Potency is 708 nM (active).
In the case of `NCCc1cnc[nH]1`, the “activity, negative = inhibition” value was 1.82%.
For the compound `CN(C)c1nc(N(C)C)nc(N(C)C)n1`, the “activity, negative = inhibition” value was 20.1% [at 12.8 µM].
Same read-out and setting: the same measure for `CC(C)NCC(O)c1ccc(O)c(O)c1` (configuration not stated): -0.962%.

In a further test the test system is FAB9. Described as above. The conditions noted are these: P. falciparum in erythrocytes, SYBR Green DNA, 72 h; series mostly up to 28.7 µM; activity, negative = inhibition: at the top concentration. Summed up: as §1
Take `CC(C)C(=O)Nc1ccc([N+](=O)[O-])c(C(F)(F)F)c1`: the “activity, negative = inhibition” value was 2.23%.
The same measure, in the same setting: then `NC(=O)NO`, with 0.674%; and `CCOC(=O)C(C)(C)Oc1ccc(Cl)cc1`, with 5.9%.
Still for that read-out and setting: then `CC(CCc1ccc(O)cc1)NCCc1ccc(O)c(O)c1` (configuration not stated), with -2.32%; and `Cc1cn([C@H]2C[C@H](N=[N+]=[N-])[C@@H](CO)O2)c(=O)[nH]c1=O`, with 8.94%.
As for `Cc1cc(C(C)(C)C)c(O)c(C)c1CC1=NCCN1`, the “activity, negative = inhibition” value was 1.75%.
Take `NS(=O)(=O)c1cc2c(cc1Cl)NCNS2(=O)=O`: the “activity, negative = inhibition” value was -0.282%.
On the same count and under the same terms, then `CCOC(=O)c1ncn2c1CN(C)C(=O)c1cc(F)ccc1-2`, with 0.153%; and `COC(=O)Nc1nc2ccc(C(=O)c3cccs3)cc2[nH]1`, with 1.27%; and `Clc1ccc2nsnc2c1NC1=NCCN1`, with 6.2%.
On the same count and under the same terms, then `Cn1c(=O)c2c(ncn2C)n(C)c1=O`, with 1.48%; and `CC(C)Cc1ccc(C(C)C(=O)O)cc1` (configuration not stated), with 1.41%; and `Cn1cnc2c1c(=O)[nH]c(=O)n2C`, with 8.6%.
For `Cn1c(=O)c2[nH]cnc2n(C)c1=O`, the “activity, negative = inhibition” value is 0.825%.
Still for that read-out and setting: the same measure for `NCCCCCC(=O)O`: 1.75% [at 12.8 µM]; for `CC(C)(Oc1ccc(C2CC2(Cl)Cl)cc1)C(=O)O` (configuration not stated): 3.96%.
Turning to `CN1C(C(=O)Nc2ccccn2)=C(O)c2ccccc2S1(=O)=O`, the “activity, negative = inhibition” value is 5.02% [at 12.8 µM].
Regarding `N[C@@H](Cc1c[nH]c2ccc(O)cc12)C(=O)O`, the “activity, negative = inhibition” value is -0.0334%.
As for `COc1cc2c(c(OC)c1OC)-c1ccc(OC)c(=O)cc1[C@@H](NC(C)=O)CC2`, the “activity, negative = inhibition” value is 12.4%.
On the same count and under the same terms, then `Cc1cc(C(C)(C)C)cc(C)c1CC1=NCCN1`, with 2.59% [at 12.8 µM].
Consider `Cc1cnc(C(=O)NCCc2ccc(S(=O)(=O)NC(=O)NC3CCCCC3)cc2)cn1`, for which the “activity, negative = inhibition” value was 5.42%.
Still for that read-out and setting: then `CN1CCN2c3ccccc3Cc3ccccc3C2C1` (configuration not stated), with 11.1%; and `Nc1nnc(-c2cccc(Cl)c2Cl)c(N)n1`, with -12%.
On the same count and under the same terms, then `CC[N+](CC)(CC)CCOc1cccc(OCC[N+](CC)(CC)CC)c1OCC[N+](CC)(CC)CC`, with 5.28%; and `Cc1ccc(C(=O)Nc2ccc(S(=O)(=O)O)c3cc(S(=O)(=O)O)cc(S(=O)(=O)O)c23)cc1NC(=O)c1cccc(NC(=O)Nc2cccc(C(=O)Nc3cc(C(=O)Nc4ccc(S(=O)(=O)O)c5cc(S(=O)(=O)O)cc(S(=O)(=O)O)c45)ccc3C)c2)c1`, with 4.21%.
On the same count and under the same terms, then `CS(=O)(=O)Nc1ccc([N+](=O)[O-])cc1Oc1ccccc1`, with 12.2% [at 12.8 µM].
Regarding `CC(=O)OCC(CCn1cnc2cnc(N)nc21)COC(C)=O`, the “activity, negative = inhibition” value is 7.09%.
Same read-out and setting: the same measure for `C[C@](N)(Cc1ccc(O)c(O)c1)C(=O)O`: -2.32%; for `COc1ccccc1OCC(O)CN1CCN(CC(=O)Nc2c(C)cccc2C)CC1` (configuration not stated): 7.66%.
Take `Cc1cn([C@H]2C=C[C@@H](CO)O2)c(=O)[nH]c1=O`: the “activity, negative = inhibition” value was 6.45%.
With `Clc1ccccc1C(c1ccccc1)(c1ccccc1)n1ccnc1`, the Potency is 1.78 µM (active).
As to `CC(C)(C)C(=O)Oc1ccc(S(=O)(=O)Nc2ccccc2C(=O)NCC(=O)O)cc1`, the “activity, negative = inhibition” value is 4.11%.
Regarding `NC(=O)OCC(COC(N)=O)c1ccccc1`, the “activity, negative = inhibition” value is 6.63%.
With `COc1ccccc1N1CCN(CC(O)COc2cccc3ccccc23)CC1` (configuration not stated), the “activity, negative = inhibition” value was 5.35%.
As to `O=c1c(-c2ccc(O)cc2)coc2cc(O)cc(O)c12`, the “activity, negative = inhibition” value is -1.7%.
With `CCCNCC(O)COc1ccccc1C(=O)CCc1ccccc1` (configuration not stated), the Potency is 1.78 µM (active).
Take `NCCc1cnc[nH]1`: the “activity, negative = inhibition” value was 22.6%.
On to `CN(C)c1nc(N(C)C)nc(N(C)C)n1`, for which the “activity, negative = inhibition” value was 0.86% [at 12.8 µM].
Take `CC(C)NCC(O)c1ccc(O)c(O)c1` (configuration not stated): the “activity, negative = inhibition” value was 12.6%.
